Bioassay records from PubChem BioAssay.
NTR1 agonist: agonists of human neurotensin receptor NTR1; P30989; NTR1-U2OS beta-arrestin-GFP spot imaging, agonist mode; activation, % at 20 µM; 0.17% of 330,000 active; AID 493036;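 active = activation at or above 40% of the spot to cytoplasm intensity ratio, with at least 20 cells analyzed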
SUMO HTRF inh: blocks human SUMOylation mediated by UBC9; inhibition, % at 35 µM; P63279; 0.36% of 290,000 active; HTRF SUMOylation assay, SAE1/SAE2 + UBC9, in vitro; in the data active = inhibition above about 50%, passing the limit was not always enough
Target sequence (P63279 whole entry, looked up): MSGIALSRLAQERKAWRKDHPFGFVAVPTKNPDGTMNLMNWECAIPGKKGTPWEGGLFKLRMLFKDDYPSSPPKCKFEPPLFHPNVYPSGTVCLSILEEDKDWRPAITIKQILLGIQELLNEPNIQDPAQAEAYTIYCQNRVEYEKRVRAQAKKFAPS
ALR inh: blocks human ALR sulfhydryl oxidase activity; P55789; purified ALR, DTT oxidation, H2O2 HRP-luminol luminescence; inhibition, % (concentration not given with the values); 3.8% of 290,000 active; AID 485317;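 active = mean replicate inhibition above about 79%, with every replicate also reaching it, limit read from the data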
Cardio protect: myocardial damage modulation in H9c2 cells. H9c2 cardiomyocytes, H2O2 injury protection, ATPLite, 2 h. protection from H2O2 cell death, % at 20 µM. 0.63% of 360,000 active;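 active = compounds giving at least 50% protection of heart cells from peroxide-induced death in the single-dose screen, raw or plate-pattern-corrected value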
NTR1 ag confirm: NTR1 (human) agonism, confirmed; activation, % at 20 µM; NTR1-U2OS beta-arrestin-GFP translocation imaging; 38% of 480 active; shares compounds with NTR1 agonist;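 active = mean activation at 20 µM of at least 40%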
Numbers stand for hits; . = inactive; / = no result shown. Hits are enriched below; roughly 3.9% of the tested compounds scored in any of these assays.

SMILES | NTR1 agonist | SUMO HTRF inh | ALR inh | Cardio protect | NTR1 ag confirm
CSc1ccccc1C(=O)C1CCCN(Cc2ccncc2)C1 (stereo unspecified) | . | . | . | . | /
O=C(NCc1ccc(C(=O)N2CCC3(CC2)OCCO3)cc1)c1cccc(Br)c1 | . | . | . | . | /
Cc1cc(C)cc(N2C(=O)NC(=O)/C(=C/c3cccn3-c3ccc(Cl)cc3)C2=O)c1 | 44 | . | . | . | 61
CC(C)(C)n1cccc1/C=C1\C(=O)NC(=O)N(c2ccccc2)C1=O | . | . | . | . | /
NC(N)=N/N=C/c1ccc(N(c2ccccc2)c2ccccc2)cc1 | 64 | . | 94 | . | .
CC1CCC(C(C)C)C(OC(=O)Cn2c(COc3ccccc3)[n+](C)c3ccccc32)C1 (stereo unspecified) | 59 | . | . | . | 68
O=C1NC(=O)C(=Cc2ccc(Sc3ccccc3)o2)C(=O)N1 | 49 | . | . | . | 90
Nc1ccc(Cl)cc1C(=O)c1ccccc1 | 100 | . | . | . | .
Cc1cccc(N2C(=O)NC(=O)/C(=C\c3cccn3-c3ccc(Cl)cc3)C2=O)c1 | 48 | . | . | . | 82
Cc1cccc(N2C(=O)NC(=O)/C(=C/c3ccc([N+](=O)[O-])o3)C2=O)c1 | / | . | . | / | /
CN1C(=O)C(=Cc2ccc(Sc3ccccc3)o2)C(=O)N(C)C1=O | . | . | . | . | /
COc1ccc(-n2c(O)c(C(C)=NCC3CCCO3)c(=O)[nH]c2=O)cc1 (stereo unspecified) | . | . | . | . | /
COC(=O)c1ccc(NC(=O)CSc2nc3ccc(N4C(=O)C5C6C=CC(C6)C5C4=O)cc3s2)cc1 (stereo unspecified) | 63 | . | . | . | 56
O=c1[nH]c2ccccc2n1C1CCN(C(c2cccs2)c2nnnn2Cc2ccccc2)CC1 (stereo unspecified) | / | / | / | . | /
S=C1Nc2ccccc2Sc2ccccc21 | . | . | . | . | /
CCOC(=O)c1cccc(C2=C(CNC(=O)c3nccs3)[C@H]3CC[C@@H](C2)N3Cc2ccccc2)c1 | / | / | / | . | /
